The record followed here is ChEMBL document CHEMBL4513216, “Probing the Open Global Health Chemical Diversity Library for Multistage-Active Starting Points for Next-Generation Antimalarials” (ACS Infect Dis, 2020).

Screen size: about 65,000 compounds; about 2,100 (3.2%) showed an effect of 50% or more. The median lay at about -52%. Many of the other results were omitted from the sample, so strong results are more common in it than they were.

This assay has as its system Plasmodium falciparum. Put plainly: Screen against P. falciparum Asexual Blood Stage (ABS), at 5uM. The class given is functional, Dd2. As to conditions: tested at 5 uM.
As for `Cn1ccnc1CN1CCC(Cn2cc(-c3ccccc3)nn2)CC1`, the INHIBITION was 24.5%.

As to `CN1CCN(Cc2ccc(Cl)cc2)CC1C(=O)O` (stereo not drawn), the INHIBITION is listed as -94.1%.

As to `CN(Cc1cccc(CCN)c1)Cc1cccc2ncccc12`, the INHIBITION is recorded as 60.4%.

On to `O=C(C1CCOCC1)N1CCO[C@H]2[C@H](Oc3ccccn3)CC[C@@H]21`, for which the INHIBITION is -53.1%.

Turning to `Cc1oc(-c2cccc(F)c2F)nc1CN(C)CCO`, the INHIBITION is -82.7%.

For the molecule `CO[C@@H]1CCN(S(=O)(=O)c2cccs2)[C@H]1Cc1cccnc1`, the INHIBITION is -8.97%.

Turning to `NC(=O)c1cc(C2CCCN(CCCOc3ccc(F)cc3)C2)n[nH]1` (stereo not drawn), the INHIBITION was -96.5%.

Regarding `CC(C)CC(C)NCc1cccnc1N1CCN(c2ccccn2)CC1` (stereo not drawn), the INHIBITION was 56.6%.

`CC(=O)Nc1cccc(OCCNC(=O)N(C)Cc2ccccc2)c1`: the INHIBITION is -47.8%.

`COc1ccc(C(=O)C2CCCN(c3cc(C#N)ccn3)C2)cc1F` (stereo not drawn): the INHIBITION is listed as -126%.

Regarding `Cc1cc(N(C)CCN(C)C)n2nc(C)cc2n1`, the INHIBITION was -113%.

Take `Cc1ccc(C(=O)Nc2ccccc2F)n1C`: the INHIBITION is -184%.

As for `Cc1ccc(CN2CC[C@H]3CO[C@H](CN(C)Cc4ccco4)[C@H]3C2)s1`, the INHIBITION came out at 58.7%.

As to `Clc1ccc(CN(CCN2CCOCC2)Cc2cccnc2)c(Cl)c1`, the INHIBITION is recorded as 35.4%.

As for `c1cc(CN2Cc3nccn3CC(Cn3cncn3)C2)ccn1` (stereo not drawn), the INHIBITION is on record as -4.38%.

Turning to `COc1cc(CNCC(O)c2ccccc2)cc2c1OCO2` (stereo not drawn), the INHIBITION was found to be 61.1%.

Regarding `Cc1nn(C)c2c(NCc3ccc(F)cc3)nc(C3CC3)nc12`, the INHIBITION is 40.3%.

As to `CN(CC1CCCCO1)c1nc(-c2cccnc2)nc2c1CCNC2` (stereo not drawn), the INHIBITION is -14.1%.

As to `O=C(Nc1cccnc1)NC1CCN(c2ccccc2OC(F)F)C1` (stereo not drawn), the INHIBITION is 16%.

Consider `Cc1cccc(-c2nc(N)nc3c2CN(C(=O)c2cc(C)n[nH]2)C3C)c1` (stereo not drawn), for which the INHIBITION turned out to be 32.2%.

On to `CN(Cc1cccc(C(N)=O)c1)c1ncc(C#N)cc1Cl`, for which the INHIBITION is on record as -76.1%.

`O=C1CC(c2ccncc2)C2(CCN(C(=O)c3cccs3)CC2)N1` (stereo not drawn): the INHIBITION is listed as -50.7%.

Take `O=C1NCC2(CCCN(Cc3ccccc3F)C2)Oc2ccccc21` (stereo not drawn): the INHIBITION is recorded as -20.4%.

With `CC(C)(CNC(=O)COc1cccc(F)c1)C(N)=O`, the INHIBITION was found to be 60.6%.

As to `CCOCCOC(C)C(=O)NCc1cn2cc(Cl)ccc2n1` (stereo not drawn), the INHIBITION is reported as -73.4%.

On to `COc1cc2c(c(OC)c1OC)CCN(CCn1cncn1)CC2`, for which the INHIBITION is reported as -167%.

Consider `CC(=O)Nc1nc(C(=O)N2CCCC(n3cncn3)C2)cs1` (stereo not drawn), for which the INHIBITION came to -101%.

Take `CN(C)C1CC2(CCN(C(=O)NC3CC3)CC2)c2ccccc21` (stereo not drawn): the INHIBITION is given as -42.2%.
